Assay outcomes as filed in PubChem.
HepG2 viability – HepG2 cytotoxicity, counter-screen for TGF-b inhibitors; HepG2 CAGA-GFP viability, ATP luminescence, 18 h; Potency, µM (top dose mostly 46.1 µM), most hits filed as cytotoxic; 410,000 compounds, 0.76% hits; AID 588856
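CellTiter-Glo luminescence gave cytotoxicity after 18 hours at 37 degrees C. The cells were HepG2 CAGA-GFP in 1% FBS DMEM, stimulated with 500 pg/mL TGF-beta after compound addition. %Activity was normalised to no-cell wells (complete cell-killing) and DMSO (no toxicity), and curves were fitted and classified.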
Nrf2 block – blocks Nrf2 signaling | A549 ARE-Fluc reporter, luciferase luminescence, 18-24 h | Potency, µM (doses to about 46 µM), actives largely listed as inhibitors | 360,000 compounds, 2.1% hits | AID 504444; further: nearly all actives have a fitted effect of over 60% in size
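A549 ARE_Fluc cells, 5000/well, 5% FBS OPTI-MEM; compounds in dose-response, 18-24 h at 37 °C/5% CO2; CellTiter-Fluor viability read (Ex 405/Em 525), then BugLite luciferase luminescence = Nrf2 activity.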
TGFb inhibitor – inhibitors of TGF-b signaling; 410,000 compounds, 1.2% hits; HepG2 CAGA-GFP TGF-b/SMAD3 reporter, GFP fluorescence, 18 h; TGF-beta stimulated, 500 pg/mL final; Potency, µM (top dose mostly 46.1 µM), hits mostly inhibitors; further: nearly all actives have a fitted effect of over 65% in size
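HEPG2 CAGA-GFP reporter cells (1000/well, DMEM with 1% FBS) received compounds, then recombinant TGF-beta at 500 pg/mL final for 18 hours at 37 degrees C. Per-cell GFP summed per well was normalised to unstimulated and stimulated DMSO controls before curve fitting.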
A549 viability – counter-screen for Nrf2 inhibitors: cytotoxicity in A549 cells; 390,000 compounds, 0.16% hits; AID 504648; Potency, µM (series often up to 46 µM), actives largely listed as inhibitors; A549 ARE-Fluc cells, CellTiter-Fluor viability, 18-24 h
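Cytotoxicity counterscreen: CellTiter-Fluor fluorescence was measured in A549 ARE_Fluc cells after 18-24 h of compound exposure in a concentration series. The subsequent BugLite luminescent read reports ARE-luciferase activity.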
Nrf2 ARE act – activators of Nrf2 (ARE) signaling; 410,000 compounds, 0.31% hits; Potency, µM (top dose mostly 46.1 µM), most hits filed as activators; AREc32 ARE-luciferase reporter (MCF7-derived line), luminescence, 24 h; AID 624171; further: nearly all actives have a fitted effect of over 65% in size
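ARE-driven firefly luciferase activity in AREc32 cells measured after a 24 hr compound exposure at 37 deg C, using Steady-Glo reagent and a 30 min room-temperature hold.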
Of the large screens only hits and unclear results are named; the others gave an inactive call. Most compounds without a hit are left out; they make up all but 3.6% or so of the library. The call rests on the fitted dose curve; in most records, active means well fitted curve in the direction sought with a large enough effect; inconclusive means small, poorly fitted or top-dose-only effect, or another doubt; inactive means no such curve, though single readings can be large; an effect the other way counts as inactive or inconclusive.

Cc1ccc(NC(=O)C2CCCN(c3nnc(-n4c(C)ccc4C)s3)C2)cc1Cl (configuration not stated)	none (no result: TGFb inhibitor)
CC(C)Oc1ccc(C(=O)CCN2CCOCC2)cc1	TGFb inhibitor inconclusive
COCCCNC(=O)c1ccccc1Oc1ccccc1	none (no result: Nrf2 block)
O=c1[nH]c(CN2CCN(S(=O)(=O)/C=C/c3ccccc3)CC2)nc2cc(Cl)ccc12	Nrf2 block 16µM, TGFb inhibitor inconclusive
Cc1nc(SCC(=O)Nc2ccc(C)c(Cl)c2)cc(-c2ccccc2)n1	TGFb inhibitor 10µM
COc1ccc(/C=N/NC(=O)c2cc3cc(OC)c(OC)cc3[nH]2)cc1	Nrf2 block 21µM
Cc1cc(/C=C(\C#N)C(=O)Nc2ccccc2)c(C)n1-c1ccc(F)cc1	none
CN1C(=CC=C2C=C(I)C(=O)C(I)=C2)C(C)(C)c2ccccc21	Nrf2 block inconclusive, A549 viability inconclusive
Cc1ccc(N=c2oc3cc(O)ccc3cc2C(N)=O)cc1	Nrf2 block 20.6µM
Cc1ccc(-c2nc(=Nc3ccccc3)sn2-c2ccccc2)cc1	HepG2 viability 4.5µM, Nrf2 block inconclusive, TGFb inhibitor 3.5µM (no result: Nrf2 ARE act)
COc1ccc(NC(=O)C2C(=O)N(C)C3(C)CC2c2ccccc2O3)cc1 (configuration not stated)	none
O=C(/C=C/c1ccco1)N1CCCC(c2ccccc2)C1 (configuration not stated)	none
Cn1c2ccccc2c(=O)c2ccc(NCc3ccc4c(c3)OCO4)cc21	Nrf2 block 26µM, TGFb inhibitor inconclusive
O=C(Cn1ncc(Cl)c(Cl)c1=O)N1CCOCC1	A549 viability inconclusive, Nrf2 ARE act 11µM
CCN1CCN(c2ccc(S(=O)(=O)N3CCOCC3)cc2NC(=O)C2CCC(C(C)(C)C)CC2)CC1 (configuration not stated)	HepG2 viability 20µM, TGFb inhibitor inconclusive
CCOC(=O)c1ccccc1NC(=O)CSc1nnc(CC)n2c1cc1occc12	none
COc1ccc(-n2c(=O)c3c4c(sc3n(CC(=O)NCc3ccco3)c2=O)CCC4)c(OC)c1	Nrf2 block inconclusive
O=C(NCCc1ccc(Cl)cc1)C1CCN(S(=O)(=O)N2CCCC2)CC1	none
O=C(CCS(=O)(=O)c1nc(-c2cccs2)cc(C(F)(F)F)n1)Nc1cc(Br)ccc1O	HepG2 viability 6.3µM, Nrf2 block inconclusive, TGFb inhibitor 2.5µM, A549 viability inconclusive, Nrf2 ARE act inconclusive
Cn1c(=O)n(C)c2cc(NC(=O)CCl)ccc21	Nrf2 block 18µM, A549 viability inconclusive, Nrf2 ARE act inconclusive
Cc1[nH]c2ccccc2c1C(c1ccncc1)N1CCN(c2ccccc2F)CC1 (configuration not stated)	TGFb inhibitor inconclusive
CC(=O)Nc1ccc(Nc2nc(C)c([N+](=O)[O-])c(Nc3ccccc3)n2)cc1	Nrf2 block 16.4µM, A549 viability inconclusive
COCCCN(C(=O)c1cccnc1SC)c1c(N)n(Cc2ccccc2)c(=O)[nH]c1=O	Nrf2 block inconclusive
O=C(NC(Cc1c[nH]c2ccccc12)C(=O)Nc1ccc(OC(F)(F)F)cc1)c1cccs1 (configuration not stated)	HepG2 viability 11µM, Nrf2 block inconclusive, TGFb inhibitor inconclusive, A549 viability 23µM
COc1ccc(/C=N/NC(=O)c2ccoc2C)cc1OC	none
O=C1c2ccc3c4c(ccc(c24)C(=O)N1CCCCO)C(=O)N(CCCCO)C3=O	HepG2 viability 3.2µM, Nrf2 block inconclusive, TGFb inhibitor 2.5µM, A549 viability 18µM
CCC(C)Nc1nc(C)nc2c1oc1ccccc12 (configuration not stated)	Nrf2 block 20.6µM, TGFb inhibitor inconclusive
